Unmarked numbers belong to inactive results. Records with an inconclusive call do not appear. Entries that show only a call come without a potency. Calls of active or inactive are those of the source. The call rests on the fitted dose curve; in most records, active means well fitted curve in the direction sought with a large enough effect in the repeat runs; inconclusive means weak or mixed curves; inactive means no such curve, though single readings can be large; an effect the other way counts as inactive or inconclusive.
Legend:
[1] = Caspase-3/7 induction in CHO-K1 cells by small molecules, qHTS cell viability counter screen (AID 1346979); further: nearly all actives have a fitted effect of over 35% in size; further: potency means the concentration at half of the fitted maximal effect
Summary of the method: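 Cells (CHO-K1, wild type) are plated at 1,500 per well and incubated 5hr. Test compounds in DMSO are then pinned in, followed by 16hr at 37C and 5% CO2. Viability is read by CellTiter-Fluor fluorescence after 1hr.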

[2] = Caspase-3/7 induction in CHO-K1 cells by small molecules, qHTS assay (AID 1346980); further: nearly all actives have a fitted effect of over 15% in size
Summary of the method: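 Luminescent Caspase-Glo 3/7 read (30min, room temperature) quantified apoptosis induction. Cells were wild-type CHO-K1, treated with compound for 17hr at 37 C and 5% CO2.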

[3] = target: Nuclear receptor subfamily 1 group I member 2 (Homo sapiens) (UniProt O75469); experiment: Human pregnane X receptor (PXR) small molecule agonists, qHTS assay (AID 1346982); further: nearly all actives have a fitted effect of over 35% in size; further: potency means the concentration at half of the fitted maximal effect
Nuclear receptor subfamily 1 group I member 2 (Homo sapiens), sequence (O75469 whole entry, looked up): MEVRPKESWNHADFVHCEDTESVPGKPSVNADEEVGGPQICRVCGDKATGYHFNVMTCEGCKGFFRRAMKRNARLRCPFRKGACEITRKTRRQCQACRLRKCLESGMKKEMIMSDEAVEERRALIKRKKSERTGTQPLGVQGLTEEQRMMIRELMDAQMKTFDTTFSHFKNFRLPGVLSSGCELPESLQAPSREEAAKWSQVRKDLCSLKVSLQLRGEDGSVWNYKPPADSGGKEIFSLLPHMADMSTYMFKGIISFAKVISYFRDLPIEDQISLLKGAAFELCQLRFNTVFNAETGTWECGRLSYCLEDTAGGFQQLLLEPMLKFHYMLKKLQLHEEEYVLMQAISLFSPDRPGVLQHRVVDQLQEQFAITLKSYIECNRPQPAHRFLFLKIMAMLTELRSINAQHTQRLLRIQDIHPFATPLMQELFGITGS
Summary of the method: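 We seeded PXR-Luc HepG2 cells in assay medium containing 5% charcoal-stripped FBS, added compounds 5 hr later, incubated 24 hr, and read luminescence with ONE-Glo reagent.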

[4] = target: Nuclear receptor subfamily 1 group I member 2 (Rattus norvegicus) (UniProt Q9R1A7); experiment: Rat pregnane X receptor (rPXR) activation by small molecules, qHTS assay (AID 1346983); settings: rPXR luciferase reporter cells, One-Glo luminescence, 24 h; max activation: active compounds read high; further: nearly all actives have a fitted effect of over 20% in size
Nuclear receptor subfamily 1 group I member 2 (Rattus norvegicus), sequence (Q9R1A7 whole entry, looked up): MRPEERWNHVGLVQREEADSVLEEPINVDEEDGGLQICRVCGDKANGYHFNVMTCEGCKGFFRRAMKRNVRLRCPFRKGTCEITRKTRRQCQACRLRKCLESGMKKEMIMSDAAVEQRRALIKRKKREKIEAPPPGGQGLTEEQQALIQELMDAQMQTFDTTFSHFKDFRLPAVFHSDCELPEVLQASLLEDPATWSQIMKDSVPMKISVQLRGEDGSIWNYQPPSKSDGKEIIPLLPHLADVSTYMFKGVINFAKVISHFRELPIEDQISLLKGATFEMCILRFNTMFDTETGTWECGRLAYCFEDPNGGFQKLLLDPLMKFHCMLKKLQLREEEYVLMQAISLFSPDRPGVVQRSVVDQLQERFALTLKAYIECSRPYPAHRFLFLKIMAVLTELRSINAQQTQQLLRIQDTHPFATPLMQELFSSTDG
Summary of the method: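 Luminescent readout (One-Glo luciferase, 30 min room temperature) followed 24 hr compound treatment at 37 C of rPXR cells plated 2,000 per well and preincubated 5hr; qHTS format with compounds delivered in DMSO.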

[5] = target: Nuclear receptor subfamily 1 group I member 2 (Homo sapiens) (UniProt O75469); experiment: CYP3A4 induction through human pregnane X receptor (PXR) by small molecules, qHTS assay (AID 1346984); further: nearly all actives have a fitted effect of over 40% in size
Summary of the method: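 qHTS, concentration-response format: HepG2 DPX-2 line, PXR/CYP3A4-luc. Exposure 24 h, 37C. Substrate Luciferin-IPA 3uM final, 3 h. Detection One-Glo, 30 min RT.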

[6] = target: Nuclear receptor subfamily 1 group I member 2 (Homo sapiens) (UniProt O75469); experiment: Human pregnane X receptor (PXR) activation by small molecules, qHTS assay (AID 1346985); further: nearly all actives have a fitted effect of over 40% in size; further: potency means the concentration at half of the fitted maximal effect
Summary of the method: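 DPX-2 cells (HepG2 co-transfected with a PXR response element and a CYP3A4-promoter luciferase construct) were seeded at 2,000 per well, rested 5 hr at 37C, then exposed to DMSO-dissolved compounds for 24 hr. Activation was read as luciferase luminescence.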

[7] = target: Cytochrome P450 2D6 (Homo sapiens) (UniProt P10635); experiment: Cytochrome P450 Family 2 Subfamily D Member 6 (CYP2D6) small molecule antagonists: luciferase reporter qHTS assay (AID 1671196); further: nearly all actives have a fitted effect of over 50% in size; further: potency means the concentration at half of the fitted maximal effect
Cytochrome P450 2D6 (Homo sapiens), sequence (P10635 whole entry, looked up): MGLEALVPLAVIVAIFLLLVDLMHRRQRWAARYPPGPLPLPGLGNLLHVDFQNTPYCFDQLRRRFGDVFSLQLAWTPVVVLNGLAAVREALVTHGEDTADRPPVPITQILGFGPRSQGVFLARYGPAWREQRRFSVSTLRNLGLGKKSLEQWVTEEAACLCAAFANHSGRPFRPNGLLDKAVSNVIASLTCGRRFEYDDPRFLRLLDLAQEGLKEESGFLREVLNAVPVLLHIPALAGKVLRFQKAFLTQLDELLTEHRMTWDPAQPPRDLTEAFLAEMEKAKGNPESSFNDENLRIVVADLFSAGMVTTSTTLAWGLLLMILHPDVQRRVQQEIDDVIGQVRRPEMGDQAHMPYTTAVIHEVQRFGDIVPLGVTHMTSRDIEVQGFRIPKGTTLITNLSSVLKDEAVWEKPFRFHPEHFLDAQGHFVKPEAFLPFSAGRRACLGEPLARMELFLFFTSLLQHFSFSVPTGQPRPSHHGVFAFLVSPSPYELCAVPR
Summary of the method: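 Luminescence (RLU), read 20 min after detection reagent, indicated CYP2D6 conversion of proluciferin to luciferin during a 1 h NADPH-dependent reaction at room temperature.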

[8] = target: Cytochrome P450 2C19 (Homo sapiens) (UniProt P33261); experiment: Cytochrome P450 Family 2 Subfamily C Member 19 (CYP2C19) small molecule antagonists: luciferase reporter qHTS assay (AID 1671197); further: nearly all actives have a fitted effect of over 65% in size; further: potency means the concentration at half of the fitted maximal effect
Cytochrome P450 2C19 (Homo sapiens), sequence (P33261 whole entry, looked up): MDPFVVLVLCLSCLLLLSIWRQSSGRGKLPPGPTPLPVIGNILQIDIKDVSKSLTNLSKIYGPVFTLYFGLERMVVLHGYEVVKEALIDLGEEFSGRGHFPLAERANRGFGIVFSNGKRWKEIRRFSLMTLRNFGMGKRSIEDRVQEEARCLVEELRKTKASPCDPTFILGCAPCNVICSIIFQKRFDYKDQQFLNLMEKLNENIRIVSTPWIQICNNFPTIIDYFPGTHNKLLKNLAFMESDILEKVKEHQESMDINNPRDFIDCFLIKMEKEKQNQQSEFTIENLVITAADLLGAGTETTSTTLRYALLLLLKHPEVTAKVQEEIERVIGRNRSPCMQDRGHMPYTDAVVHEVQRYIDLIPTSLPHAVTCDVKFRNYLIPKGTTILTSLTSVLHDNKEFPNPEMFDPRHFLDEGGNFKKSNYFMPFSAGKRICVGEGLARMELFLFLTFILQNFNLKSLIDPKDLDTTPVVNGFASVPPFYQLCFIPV
Summary of the method: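 Inhibition of CYP2C19 was scored from loss of luminescence in a P450-Glo proluciferin substrate assay, NADPH-started and run 1 h at 37C, with ketoconazole as positive control.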

[9] = target: Cytochrome P450 1A2 (Homo sapiens) (UniProt P05177); experiment: Cytochrome P450 Family 1 Subfamily A Member 2 (CYP1A2) small molecule antagonists: luciferase reporter qHTS assay (AID 1671199); further: nearly all actives have a fitted effect of over 50% in size; further: potency means the concentration at half of the fitted maximal effect
Cytochrome P450 1A2 (Homo sapiens), sequence (P05177 whole entry, looked up): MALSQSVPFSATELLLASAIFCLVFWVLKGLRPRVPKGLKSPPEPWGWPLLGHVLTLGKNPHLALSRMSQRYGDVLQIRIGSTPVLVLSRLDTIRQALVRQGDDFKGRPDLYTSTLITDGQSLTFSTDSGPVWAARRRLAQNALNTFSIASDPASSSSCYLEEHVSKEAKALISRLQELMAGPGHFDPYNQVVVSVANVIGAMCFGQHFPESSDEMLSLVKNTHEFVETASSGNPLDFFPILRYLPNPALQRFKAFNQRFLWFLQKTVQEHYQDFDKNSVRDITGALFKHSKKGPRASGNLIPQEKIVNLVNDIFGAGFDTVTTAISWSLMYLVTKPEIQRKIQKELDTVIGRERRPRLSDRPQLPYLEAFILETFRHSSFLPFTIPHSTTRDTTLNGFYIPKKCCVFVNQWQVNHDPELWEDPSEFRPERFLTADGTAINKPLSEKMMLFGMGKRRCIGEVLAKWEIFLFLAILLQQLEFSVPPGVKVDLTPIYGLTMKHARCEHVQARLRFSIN
Summary of the method: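 CYP1A2 turnover of a luminogenic substrate was quantified after 1 h with NADPH regeneration at room temperature. Furafylline served as positive control.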

[10] = target: Voltage-gated inwardly rectifying potassium channel KCNH2 (Homo sapiens) (UniProt Q12809); experiment: Human Ether-a-go-go-Related Gene (hERG) channel small molecule antagonists: fluorescence cell-based qHTS assay (AID 1671200); further: nearly all actives have a fitted effect of over 50% in size; further: potency means the concentration at half of the fitted maximal effect
Voltage-gated inwardly rectifying potassium channel KCNH2 (Homo sapiens), sequence (Q12809 whole entry, looked up): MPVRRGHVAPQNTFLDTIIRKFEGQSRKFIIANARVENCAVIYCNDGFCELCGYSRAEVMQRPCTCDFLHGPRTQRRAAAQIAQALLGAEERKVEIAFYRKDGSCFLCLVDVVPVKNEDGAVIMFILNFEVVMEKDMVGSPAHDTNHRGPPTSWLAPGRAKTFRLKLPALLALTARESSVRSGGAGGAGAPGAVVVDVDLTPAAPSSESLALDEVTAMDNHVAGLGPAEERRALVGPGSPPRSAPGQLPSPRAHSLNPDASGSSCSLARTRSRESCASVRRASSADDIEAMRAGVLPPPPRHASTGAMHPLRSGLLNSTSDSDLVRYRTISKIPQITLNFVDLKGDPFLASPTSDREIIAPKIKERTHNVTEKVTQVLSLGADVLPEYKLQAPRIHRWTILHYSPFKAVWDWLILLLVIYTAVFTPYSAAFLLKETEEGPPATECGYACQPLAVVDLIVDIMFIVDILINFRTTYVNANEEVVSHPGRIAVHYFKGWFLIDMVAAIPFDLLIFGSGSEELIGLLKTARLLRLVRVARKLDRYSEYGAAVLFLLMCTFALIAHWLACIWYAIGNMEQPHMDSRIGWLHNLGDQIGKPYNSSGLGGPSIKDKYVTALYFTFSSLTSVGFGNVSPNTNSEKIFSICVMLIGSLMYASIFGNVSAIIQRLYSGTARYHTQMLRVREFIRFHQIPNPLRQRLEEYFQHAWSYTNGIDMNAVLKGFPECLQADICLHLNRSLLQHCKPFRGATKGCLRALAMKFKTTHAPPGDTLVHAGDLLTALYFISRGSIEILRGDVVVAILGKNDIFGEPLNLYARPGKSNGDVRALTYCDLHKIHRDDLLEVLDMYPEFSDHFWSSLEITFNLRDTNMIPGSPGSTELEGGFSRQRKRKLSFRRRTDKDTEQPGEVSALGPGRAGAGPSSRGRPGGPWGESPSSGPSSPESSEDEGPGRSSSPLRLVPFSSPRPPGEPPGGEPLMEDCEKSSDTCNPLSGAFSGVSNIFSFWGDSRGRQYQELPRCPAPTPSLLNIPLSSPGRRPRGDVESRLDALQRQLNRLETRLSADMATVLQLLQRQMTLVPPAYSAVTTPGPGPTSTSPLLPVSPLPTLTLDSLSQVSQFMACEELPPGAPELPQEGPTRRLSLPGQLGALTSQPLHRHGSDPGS
Summary of the method: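 Channel function was assessed by thallium flux. Cells seeded the previous day and kept at 37 C took up FluxOR II dye over 1 h in the dark at room temperature, then sat another 10 min before stimulation.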

[11] = target: Cytochrome P450 3A4 (Homo sapiens) (UniProt P08684); experiment: Cytochrome P450 Family 3 Subfamily A Member 4 (CYP3A4) small molecule antagonists: luciferase reporter qHTS assay (AID 1671201); further: series mostly up to about 120 µM; nearly all actives have a fitted effect of over 50% in size
Cytochrome P450 3A4 (Homo sapiens), sequence (P08684 whole entry, looked up): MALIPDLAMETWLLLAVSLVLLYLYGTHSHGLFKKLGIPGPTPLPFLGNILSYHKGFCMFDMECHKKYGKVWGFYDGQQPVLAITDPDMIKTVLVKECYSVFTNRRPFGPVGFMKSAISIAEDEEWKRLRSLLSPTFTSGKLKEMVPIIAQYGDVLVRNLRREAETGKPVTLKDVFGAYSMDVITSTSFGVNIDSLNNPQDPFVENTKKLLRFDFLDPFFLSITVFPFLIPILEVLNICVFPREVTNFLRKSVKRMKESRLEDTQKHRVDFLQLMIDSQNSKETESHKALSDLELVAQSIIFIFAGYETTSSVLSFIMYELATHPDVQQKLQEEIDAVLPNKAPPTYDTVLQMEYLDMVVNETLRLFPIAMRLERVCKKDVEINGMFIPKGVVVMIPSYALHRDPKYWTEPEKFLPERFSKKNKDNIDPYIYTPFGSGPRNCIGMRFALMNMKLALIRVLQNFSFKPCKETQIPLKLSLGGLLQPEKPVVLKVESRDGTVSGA
Summary of the method: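 Compounds in DMSO were pin-transferred onto CYP3A4 enzyme-substrate mix and held 10 min at room temperature. NADPH regenerating solution started the reaction for 1 h; luciferin detection reagent stopped it, and luminescence was read after 20 min.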

[12] = Caspase-3/7 induction in HepG2 cells by small molecules, qHTS cell viability counter screen (AID 1346981); further: nearly all actives have a fitted effect of over 30% in size; further: potency means the concentration at half of the fitted maximal effect
Summary of the method: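 Multiplexed with the caspase-3/7 assay: HepG2 cells, 16 hr compound treatment, CellTiter-Fluor viability detection by fluorescence.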

[13] = target: Cytochrome P450 2C9 (Homo sapiens) (UniProt P11712); experiment: Cytochrome P450 Family 2 Subfamily C Member 9 (CYP2C9) small molecule antagonists: luciferase reporter qHTS assay (AID 1671198); further: nearly all actives have a fitted effect of over 50% in size; further: potency means the concentration at half of the fitted maximal effect
Cytochrome P450 2C9 (Homo sapiens), sequence (P11712 whole entry, looked up): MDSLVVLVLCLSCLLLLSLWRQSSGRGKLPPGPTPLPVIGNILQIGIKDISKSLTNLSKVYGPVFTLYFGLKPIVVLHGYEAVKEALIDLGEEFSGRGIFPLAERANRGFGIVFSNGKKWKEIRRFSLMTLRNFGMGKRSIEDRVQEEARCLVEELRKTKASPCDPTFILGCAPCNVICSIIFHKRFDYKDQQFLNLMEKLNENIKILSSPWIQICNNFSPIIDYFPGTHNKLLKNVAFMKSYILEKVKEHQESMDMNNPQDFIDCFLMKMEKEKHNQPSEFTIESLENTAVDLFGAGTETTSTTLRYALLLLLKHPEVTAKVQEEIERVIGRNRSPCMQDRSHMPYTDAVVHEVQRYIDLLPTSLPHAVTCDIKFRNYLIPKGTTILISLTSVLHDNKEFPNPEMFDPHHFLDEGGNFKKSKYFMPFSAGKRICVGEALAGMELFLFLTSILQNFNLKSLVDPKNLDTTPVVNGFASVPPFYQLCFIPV
Summary of the method: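 Enzyme-substrate mix preincubated with compound 10 min at room temperature; reaction started with NADPH regeneration solution, 1 h 37C. Luminescent luciferin product read after 20 min detection reagent.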

[14] = Caspase-3/7 induction in HepG2 cells by small molecules, qHTS assay (AID 1346978); further: nearly all actives have a fitted effect of over 15% in size
Summary of the method: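 Caspase-3/7 induction was measured by Caspase-Glo 3/7 luminescence (30 min, room temperature) after a 17 hr compound exposure of wild-type HepG2 cells seeded at 2,000 per well and pre-incubated 5 hr.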

Compound | Potency [1] | Potency [2] | Potency [3] | max activation [4] | Potency [5] | Potency [6] | Potency [7] | Potency [8] | Potency [9] | Potency [10] | Potency [11] | Potency [12] | Potency [13] | Potency [14]
CCCCC | inactive | inactive | 53.6 µM (active) | -1.52% | inactive | inactive | inactive | inactive | 78.4 µM (active) | inactive | inactive | – | – | –
CCN(CC)c1ccc(C(=C2C=CC(=[N+](CC)CC)C=C2)c2cc(S(=O)(=O)O)ccc2S(=O)(=O)[O-])cc1 | 26.6 µM (active) | – | – | – | – | – | – | 12.3 µM (active) | 17.4 µM (active) | inactive | – | 23.7 µM (active) | 15.5 µM (active) | –
C=C(C)C(=O)OCC | – | inactive | inactive | – | – | – | – | – | inactive | inactive | inactive | inactive | inactive | –
CN1CCC(N(Cc2cccs2)c2ccccc2)CC1 | – | inactive | – | – | – | – | 0.436 µM (active) | inactive | inactive | 2.68 µM (active) | inactive | – | inactive | inactive
O=C1[C@H]2CCCC[C@H]2C(=O)N1CCCCN1CCN(c2nsc3ccccc23)CC1 | – | inactive | 5.31 µM (active) | 2.09% | – | 12.6 µM (active) | – | inactive | inactive | 8.49 µM (active) | – | inactive | inactive | inactive
CC(=O)[O][Al][O]C(C)=O | inactive | inactive | – | -1.35% | inactive | inactive | inactive | inactive | inactive | inactive | inactive | inactive | inactive | –
CN(C)C(=O)NC1(c2ccccc2)CCN(CC[C@@]2(c3ccc(F)c(F)c3)CN(C(=O)c3ccccc3)CCO2)CC1 | – | inactive | – | – | – | – | 26.2 µM (active) | – | inactive | – | – | – | – | –
C#C[C@]1(O)CC[C@H]2[C@@H]3CCc4cc(OC5CCCC5)ccc4[C@H]3CC[C@@]21C | 29.8 µM (active) | inactive | – | -3.04% | – | – | – | – | – | inactive | – | inactive | – | –
CCCCCCCCCCO[C@@H]1O[C@H](CO)[C@@H](O)[C@H](O)[C@H]1O | – | inactive | – | – | – | – | inactive | – | inactive | inactive | inactive | inactive | inactive | –
CC(C)C[C@H]1C(=O)N2CCC[C@H]2[C@]2(O)O[C@](NC(=O)[C@@H]3C=C4c5cccc6[nH]c(Br)c(c56)C[C@H]4N(C)C3)(C(C)C)C(=O)N12 | – | inactive | – | 0.513% | inactive | – | inactive | 21.4 µM (active) | inactive | inactive | – | 16.4 µM (active) | – | inactive
O=C(O)CC(=O)C(=O)O | inactive | – | – | – | – | – | – | 56.6 µM (active) | – | inactive | inactive | inactive | inactive | –
O=C(Nc1ccc(S(=O)(=O)N2CCOCC2)cc1)c1cc(Cl)ccc1NS(=O)(=O)c1ccc(Cl)s1 | – | inactive | 9.44 µM (active) | – | – | – | – | 38.9 µM (active) | inactive | inactive | – | inactive | 0.0436 µM (active) | inactive
CCCCCCCCCCCCN1CCCCCC1=O | – | inactive | 21.7 µM (active) | – | – | – | – | inactive | – | inactive | inactive | inactive | 31.7 µM (active) | –
CCCCCCCCCCCCCCOS(=O)(=O)O | – | inactive | inactive | – | – | – | – | inactive | inactive | inactive | inactive | inactive | – | inactive
NC(=O)C(c1ccccc1)(c1ccccc1)[C@@H]1CCN(CCc2ccc3c(c2)CCO3)C1 | – | inactive | – | – | – | – | 0.389 µM (active) | inactive | inactive | – | inactive | inactive | inactive | –
CC(C)(COC(=O)c1ccccc1)COC(=O)c1ccccc1 | – | inactive | inactive | – | – | – | inactive | 20 µM (active) | – | – | inactive | inactive | 6.33 µM (active) | inactive
CC(=O)OC[C@H]1O[C@@H](n2ncc(=O)[nH]c2=O)[C@H](OC(C)=O)[C@@H]1OC(C)=O | – | inactive | – | -1.15% | inactive | inactive | 4.36 µM (active) | inactive | inactive | inactive | inactive | inactive | – | inactive
O=C1OC(CN2CCOCC2)CN1/N=C/c1ccc([N+](=O)[O-])o1 (centres undefined) | – | inactive | inactive | -7.02% | inactive | inactive | 38.9 µM (active) | inactive | inactive | inactive | inactive | – | inactive | –
